# Data as given in the supplement of paper PMC6555819.
# Legend:
# Assay in all cases: PBM binding z-score (relative to random genomic background probes); higher = stronger binding; sequences stand for … in GC…GCGATTGACAGCGTAGAATGAAGG
# [1] = test system: FXR:RXRa (NR concentration 270 nM, RXRa partner concentration 90 nM)
# Summary of the method: (§1)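 Binding buffer was PBS pH 7.4 with 2% milk, 0.02% Triton X-100, 1 mM DTT, 0.2 mg/mL BSA and 0.4 mg/ml salmon testes DNA. In it, ligand-free nuclear receptor dimers were incubated 1 h on custom Agilent 4×180K protein-binding microarrays carrying double-stranded probes. Antibodies against each partner (one per run) detected binding, and z-scores were calculated against random background probes after regression normalization of scanned fluorescence.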
# [2] = test system: LXRa:RXRa (NR concentration 270 nM, RXRa partner concentration 90 nM)
# Summary of the method: as §1
# [3] = test system: LXRa homodimer (NR concentration 270 nM)
# Summary of the method: as §1
# [4] = test system: LXRb:RXRa (NR concentration 270 nM, RXRa partner concentration 90 nM)
# Summary of the method: as §1
# [5] = test system: LXRb homodimer (NR concentration 270 nM)
# Summary of the method: as §1
# [6] = test system: PPARa:RXRa (NR concentration 270 nM, RXRa partner concentration 90 nM)
# Summary of the method: as §1
# [7] = test system: PPARg:RXRa (NR concentration 180 nM, RXRa partner concentration 90 nM)
# Summary of the method: as §1
# [8] = test system: PPARg:RXRa 270nM:90nM, anti-RXR (NR concentration 270 nM, RXRa partner concentration 90 nM)
# Summary of the method: as §1
# [9] = test system: PPARg:RXRa 30nM:10nM, anti-RXR (NR concentration 30 nM, RXRa partner concentration 10 nM)
# Summary of the method: as §1
# [10] = test system: PPARg:RXRa 90nM:30nM, anti-RXR (NR concentration 90 nM, RXRa partner concentration 30 nM)
# Summary of the method: as §1
# [11] = test system: PPARg:RXRa DBDmut IVT, anti-RXR (DBD mutation: RXRa K156A/R161A, NR concentration 270 nM, RXRa partner concentration 90 nM)
# Summary of the method: as §1
# [12] = test system: PPARg:RXRa IVT, anti-PPARg (NR concentration 270 nM, RXRa partner concentration 90 nM)
# Summary of the method: as §1
# [13] = test system: PPARg DBDmut:RXRa IVT, anti-PPARg (DBD mutation: PPARg1 K132A/R137A, NR concentration 270 nM, RXRa partner concentration 90 nM)
# Summary of the method: as §1
# [14] = test system: PPARg DBDmut IVT, anti-PPARg (DBD mutation: PPARg1 K132A/R137A, NR concentration 270 nM)
# Summary of the method: as §1
# [15] = test system: PPARg homodimer (NR concentration 180 nM)
# Summary of the method: as §1
# [16] = test system: PXR:RXRa (NR concentration 270 nM, RXRa partner concentration 90 nM)
# Summary of the method: as §1
# [17] = test system: PXR homodimer (NR concentration 270 nM)
# Summary of the method: as §1
# [18] = test system: RARa:RXR (NR concentration 270 nM, RXRa partner concentration 90 nM)
# Summary of the method: as §1
# [19] = test system: RARa homodimer (NR concentration 270 nM)
# Summary of the method: as §1
# [20] = test system: RARb:RXRa (NR concentration 270 nM, RXRa partner concentration 90 nM)
# Summary of the method: as §1
Sequence,PBM binding z-score [1],PBM binding z-score [2],PBM binding z-score [3],PBM binding z-score [4],PBM binding z-score [5],PBM binding z-score [6],PBM binding z-score [7],PBM binding z-score [8],PBM binding z-score [9],PBM binding z-score [10],PBM binding z-score [11],PBM binding z-score [12],PBM binding z-score [13],PBM binding z-score [14],PBM binding z-score [15],PBM binding z-score [16],PBM binding z-score [17],PBM binding z-score [18],PBM binding z-score [19],PBM binding z-score [20]
TCTTGTAGATCAAAGGTTAGGAAAGCCGAAGCCT,1.26,1.45,-0.217,1.24,-0.196,4.06,7.63,7.57,7.89,9.05,2.13,3.42,0.503,0.103,1.92,1.04,-0.482,2.02,0.262,1.4
TCTATTTGGTCACGGAGGTCACACACGACGGGTA,3.93,3.92,3.39,3.88,2.63,4.23,4.04,4.8,4.57,4.77,2.53,4.35,4.5,3.22,3.91,4.86,2.58,4.88,2.06,4.21
CTACCAAGGTGAATAAGGTCGTTGATTACTATTC,1.18,1.3,0.402,1.58,-0.326,2.22,0.631,1.01,0.203,0.602,1.82,2.39,0.0322,-0.387,0.714,2.37,2.32,2.44,0.949,1.71
TCTCGGAGGACACGAAGGGTCAGAGCTCGACATC,1.35,1.66,-0.0975,1.19,-1.38,2.06,0.488,1.25,1.85,1.44,1.38,0.541,-0.0647,-1.25,0.446,1.66,-0.67,2.31,-0.314,3.14
CGAACGAGGGCATGTGTTGATAGCAAATGCCGAT,0.387,0.273,-0.286,0.11,-0.807,1.05,1.15,1.14,0.0411,0.632,2.61,1.67,0.15,-0.912,0.123,0.241,-0.168,0.367,0.149,1.81
TTTCAAAGTTCAAAGGTAACGTAAGTATCCACAC,7.1,6.88,6.41,4.86,2.71,5.69,6,6.43,3.39,5.49,0.271,2.61,1.49,1.37,3.4,5.62,4.59,6.38,1.45,4.99
CGCACGAGGGCATGAGTTGATAGCAAATGCCGAT,0.564,0.295,-0.626,0.0671,-0.764,1.1,0.947,0.583,-0.123,0.22,1.88,1.02,-0.109,-0.507,0.288,0.438,-0.109,0.296,-0.714,2.09
TCTTGTAGATCAGCAGGTTAAGTAAGCTGGCCAA,0.169,0.366,-0.23,0.424,-0.524,0.865,-0.624,1.25,2.73,2.04,1.65,0.766,-0.114,-0.0421,0.0118,0.266,-0.355,0.553,-0.134,0.298
TAATATAGGTAAACAGGTGAAAGTCCGTAAGTTA,0.323,0.622,0.406,0.745,0.296,3.34,5.42,4.89,2.54,4.16,6.47,6.56,2.22,1.8,2.01,0.69,0.586,1.12,1.5,0.768
TCTTGTAGATCAATAGAGGTTCAGAAAGTGCGCT,0.408,0.78,-0.0503,0.293,-0.193,0.663,-0.13,1.35,2.81,2.47,1.62,0.382,0.0591,1.1,-0.371,1.06,0.746,0.485,0.189,0.0734
CCAGACAGGTGAGAAGTTAACTCAGCCTCGATTA,-0.198,-0.285,-0.173,0.0436,-0.306,0.706,0.596,1.25,-0.0978,0.58,0.968,0.347,-0.638,-0.46,0.326,-0.109,0.36,0.0412,0.721,0.4
ATATGTAGGTTGAGGGTCATTCAGGTTGGTTCGC,3.26,3.21,1.56,3.31,1.32,4.86,7.99,7.58,6.69,7.97,4,4.86,1.94,0.913,3.16,4.49,2.53,3.89,1.57,2.57
ATCTCAAGGTAACCAAGTTCAGTGAATGCCGAAC,0.76,1.12,0.681,0.656,0.916,0.956,0.372,0.412,0.204,0.378,0.508,1.32,0.386,0.953,0.654,2.82,3,1.14,0.198,1.62
GCTAGCAGGCCATTTGGGTAACTCAATGACGGGC,-0.758,-0.699,-0.371,-0.899,-0.88,-0.267,0.519,-0.594,-0.844,-0.634,1.07,0.155,-0.238,-1.22,-0.806,-0.696,-0.721,-0.454,-1.37,-0.258
